Rows were chosen to be rich in hits. Some 10% of all compounds tested hit in one or more screens of this group.
HPGD block: inhibitors of human 15-hydroxyprostaglandin dehydrogenase (HPGD) | P15428 | purified HPGD, NADH fluorescence kinetic, PGE2 substrate | Potency, µM, most hits filed as inhibitors | hit rate 4.3% among 150,000; active means well fitted inhibition curve with a large enough effect, not every such curve was filed as active; inconclusive means small, poorly fitted or top-dose-only effect, or another doubt; inactive means no such curve, though single readings can be large or run the other way
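20 nM HPGD preincubated 15 min at room temperature with compound in 50 mM Tris-HCl pH 8, 0.01% Tween 20. Started with 1 mM NAD+ and 30 uM prostaglandin E2; NADH fluorescence (360/450 nm) read 5 times over 30-s intervals, last minus first.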
GLA inh pH 4.5: blocks human alpha-galactosidase A at pH 4.5; purified enzyme, 4-MU-alpha-Gal fluorescence, pH 4.5; activity change, negative = inhibition, % at 105 µM; 230,000 tested, under 10 active; AID 1467
ALDH1A1 inh: inhibitors of human aldehyde dehydrogenase 1A1; P00352; AID 1030; hit rate 7.3% among 220,000; Purified ALDH1A1, NADH fluorescence, propionaldehyde substrate; Potency, µM (highest dose often 75.3 µM), usual class: inhibitors; active means well fitted inhibition curve with a large enough effect, not every such curve was filed as active; inconclusive means small, poorly fitted or top-dose-only effect, or another doubt; inactive means no such curve, though single readings can be large or run the other way
aGal spleen mod: alpha-galactosidase A (human) modulation; AID 2107; human spleen homogenate, 4MU-alpha-Gal fluorescence, 40 min; hit rate 0.008% among 240,000; P06280; Potency, µM (top dose mostly 80 µM), hits mostly inhibitors
Target sequence (P06280 32-429 limits assumed): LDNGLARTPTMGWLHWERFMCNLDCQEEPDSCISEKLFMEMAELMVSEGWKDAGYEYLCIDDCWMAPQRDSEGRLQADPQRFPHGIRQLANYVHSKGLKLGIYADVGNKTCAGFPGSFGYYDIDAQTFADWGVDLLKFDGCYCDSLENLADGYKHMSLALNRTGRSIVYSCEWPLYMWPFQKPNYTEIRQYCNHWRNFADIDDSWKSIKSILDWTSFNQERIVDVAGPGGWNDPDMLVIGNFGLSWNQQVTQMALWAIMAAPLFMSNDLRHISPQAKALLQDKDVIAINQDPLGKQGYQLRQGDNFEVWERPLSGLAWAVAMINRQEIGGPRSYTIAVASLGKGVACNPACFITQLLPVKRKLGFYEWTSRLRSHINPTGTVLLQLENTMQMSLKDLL
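Human spleen homogenate (1 ug) was the enzyme source, with 4-methylumbelliferyl-alpha-D-galactopyranoside (1 mM final) in pH 5.0 citrate buffer with 0.01% Tween-20. Compounds were titrated; after 40 min at 37C, NaOH/glycine stop, 4-MU fluorescence read; AC50 from Hill fits.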
PNC assembly inh: blocks assembly of the perinucleolar compartment; activity change (PNC), negative = inhibition, % at 10 µM; hit rate 3.1% among 140,000; PC3M PTB-GFP, PNC prevalence imaging, 16 h; hits give low values;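 active means readout at or below -70, meaning at least 70% loss of cells showing the perinucleolar compartment, a nuclear body marking cancer cells; inconclusive means readout between -30 and a set limit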
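Read-out is percentage of cells bearing a perinucleolar compartment, from automated 20x imaging of fixed, Hoechst-stained PC3M PTB-GFP cells. Cells were seeded 4 h, then exposed 16 h to compound (23 nl of library stock) in duplicate plates.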
12-hLO inh: blocks human 12-lipoxygenase activity; P18054; purified 12-hLO, xylenol orange hydroperoxide absorbance; Potency, µM (titrated, usually from 57.1 µM), most hits filed as inhibitors; hit rate 0.12% among 150,000; AID 1452; further: nearly all actives have a fitted effect of over 55% in size
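Xylenol orange chromogenic assay: hydroperoxide from 12hLO oxidises Fe(II), giving red-shifted Fe(III)-XO absorbance. Conditions: 150 nM enzyme, 40 uM arachidonic acid, 25 mM Hepes pH 7.0, 0.01% Triton X-100, 30 min, room temperature.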
Each line names hits and unclear results; the compound was inactive in the other large screens. Unless noted, the call rests on the fitted dose curve; in most records, active means well fitted curve in the direction sought with a large enough effect; inconclusive means small, poorly fitted or top-dose-only effect, or another doubt; inactive means no such curve, though single readings can be large; an effect the other way counts as inactive or inconclusive.

CC(=O)N1CCC[C@H]1C(=O)O	none (no result: HPGD block, PNC assembly inh, 12-hLO inh)
Nc1nonc1C(=O)N/N=C/c1ccc(-c2ccc(Cl)c(C(=O)O)c2)o1	ALDH1A1 inh 4µM (no result: HPGD block, PNC assembly inh, 12-hLO inh)
CCN(CC)S(=O)(=O)c1ccc(NS(=O)(=O)c2ccc(F)cc2)cc1	ALDH1A1 inh 13µM
CC1CCC(C(C)C)C(OC(=O)CSc2nc(N)cc(=O)[nH]2)C1 (stereo not drawn)	ALDH1A1 inh 4.5µM
Cc1c(C(=O)N2CCCCC2C)sc2ncnc(N3CCc4ccccc4C3)c12 (stereo not drawn)	ALDH1A1 inh 7.9µM (no result: HPGD block, PNC assembly inh, 12-hLO inh)
COc1cc(/C=C2/NC(=O)N(Cc3ccccc3F)C2=O)cc(OC)c1OC	ALDH1A1 inh 2.5µM (no result: HPGD block, PNC assembly inh, 12-hLO inh)
C/C(N)=C(/C#N)C(=O)COC(=O)c1ccc(C)c(S(=O)(=O)N2CCCCC2)c1	HPGD block 13µM, ALDH1A1 inh inconclusive
CC(=O)Nc1nc2ncc(C=O)nc2c(=O)[nH]1	none (no result: GLA inh pH 4.5, aGal spleen mod, PNC assembly inh)
Cc1nn(C)c(C)c1S(=O)(=O)N1CCCC(C(=O)NCC2COc3ccccc3O2)C1 (stereo not drawn)	none
CO[C@H]1COC(=O)C/C=C\[C@H](C)[C@@H](OC)COC(=O)[C@@H](C)COC(=O)C/C=C\[C@@H]1C	none (no result: HPGD block, GLA inh pH 4.5, PNC assembly inh, 12-hLO inh)
CCOC(=O)C1CCCN(C(=O)Cc2ccc(Cl)cc2)C1 (stereo not drawn)	ALDH1A1 inh inconclusive
O=C(c1cccc(COc2ccc(Cl)cc2Cl)c1)N1CCN(c2ccccn2)CC1	ALDH1A1 inh inconclusive
Cc1ccc2[nH]c3c(c2c1)CN(C(=O)CN1CCN(c2ccccc2F)CC1)CC3	ALDH1A1 inh 8.9µM
CCNc1ncc2nc(-c3ccc(Cl)cc3)c(=O)n(Cc3cccs3)c2n1	ALDH1A1 inh inconclusive (no result: HPGD block, GLA inh pH 4.5, PNC assembly inh, 12-hLO inh)
O=C(N/N=C/c1ccccc1O)c1cccc(C(F)(F)F)c1	PNC assembly inh -94
O=C(NCC1CCCO1)c1ccc(COc2ccccc2Br)cc1 (stereo not drawn)	HPGD block 4µM
COc1ccccc1N1C(=O)CC(Sc2ncccc2C(=O)O)C1=O (stereo not drawn)	PNC assembly inh -100
COc1cccc(Nc2ncc3nc(-c4cn(C)c5ccccc45)c(=O)n(C[C@H]4CCCO4)c3n2)c1	none (no result: HPGD block, GLA inh pH 4.5, PNC assembly inh, 12-hLO inh)
CC1=C(C(=O)Nc2cccc(C)c2C)C(c2cccs2)NC(=S)N1 (stereo not drawn)	PNC assembly inh inconclusive
C[C@@H]1Oc2ccc(C(=O)C[C@@H](C(=O)O)c3ccc4c(c3)OCO4)cc2O1	none (no result: GLA inh pH 4.5, aGal spleen mod, PNC assembly inh)
CSC(=NC#N)N1CCN(c2ccccn2)CC1	ALDH1A1 inh 17.8µM (no result: HPGD block, PNC assembly inh, 12-hLO inh)
COc1cc(NC(=S)Nc2ccccn2)cc(OC)c1	12-hLO inh inconclusive
Cc1ccc2oc(-c3ccccc3)c(C(=O)O)c(=O)c2c1	HPGD block 14µM, ALDH1A1 inh inconclusive
COc1ccc(CCNC(=O)/C(C#N)=C/c2cccc(OCc3ccccc3)c2)cc1OC	none
O=C1CC(C(=O)Nc2ccc(Cl)cc2[N+](=O)[O-])C2(CCCCC2)O1 (stereo not drawn)	PNC assembly inh -84.2
O=C(O)c1cccnc1SC1CC(=O)N(c2cccc(C(F)(F)F)c2)C1=O (stereo not drawn)	ALDH1A1 inh 13µM
CCCCCC#CC[C@@H](O)/C=C/C=C/C=C\[C@@H](O)CCCC(=O)O	none (no result: PNC assembly inh)
COC(=O)c1cn(-c2ccccc2)nc1-c1ccncc1	ALDH1A1 inh inconclusive
Cc1ccc(S(=O)(=O)Nc2cc(=O)[nH]c(SCC(=O)Nc3cccc(C)c3)n2)cc1	none (no result: HPGD block, ALDH1A1 inh, PNC assembly inh, 12-hLO inh)
Nc1c2c(nc3ccccc13)CCC[C@H]2O	none (no result: HPGD block, GLA inh pH 4.5, ALDH1A1 inh, aGal spleen mod, PNC assembly inh)
C=CCOC(=O)/C=C/NC(=O)/C=C/C=C/CCCCCCCC(C)O (stereo not drawn)	none (no result: HPGD block, GLA inh pH 4.5, PNC assembly inh, 12-hLO inh)
CC(=O)c1sc(N/N=C2\CC3CCC2(C)C3(C)C)nc1C (stereo not drawn)	ALDH1A1 inh inconclusive (no result: HPGD block, PNC assembly inh, 12-hLO inh)
Cc1ccc(C)c(-n2c3nc(=O)[nH]c(=O)c-3cc3cc([N+](=O)[O-])ccc32)c1	HPGD block inconclusive, ALDH1A1 inh inconclusive, PNC assembly inh -116
C=CCn1c(Cc2nc3ccc(Cl)cc3[nH]2)n[nH]c1=S	HPGD block inconclusive, ALDH1A1 inh 10µM, PNC assembly inh inconclusive
CSc1nc(N)nc(SCC(=O)Nc2cccc(F)c2)c1C#N	HPGD block 20µM
CC(C)C(=O)NC(=S)Nc1c(Cl)ccc2nsnc12	none (no result: HPGD block, ALDH1A1 inh, PNC assembly inh, 12-hLO inh)
Cc1c(C(=O)O)oc2ccc(S(=O)(=O)N3CCC(C)CC3)cc12	HPGD block 11.2µM

Assay outcomes (PubChem)
